Bioassay records as filed in PubChem BioAssay.
PI4K2A block: qHTS for small molecular inhibitors of PI4K2A. purified PI4K2A, ADP-Glo luminescence, 1 h; stronger effect = lower value. activity change, negative = inhibition, % at 76.9 µM. hit rate 0.13% among 420,000. AID 1346378, 2018; in the data active = activity change below about -50%; inconclusive = mostly about -30% to -49%
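In this quantitative HTS, ADP production by PI4K2A was quantified luminescently after 1 h at ambient temperature; 100 microM adenosine served as plate-quality control.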
CtBP-E1A blk: qHTS Assay for Inhibitors of the CtBP/E1A Interaction; AID 651724, 2012; AlphaScreen GST-E1A/His-CtBP binding, 1536-well; stronger effect = lower value; hit rate 0.49% among 340,000; activity change, % (concentration not given with the values); CtBP / adenovirus E1A interaction (AlphaScreen)
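Homogeneous bead-based format: GST-tagged E1A captured on glutathione donor beads, His-tagged CtBP on nickel acceptor beads; compounds precede bead addition by 2 h at 37 °C.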
PI5P4K alpha inh: qHTS for Inhibitors of phosphatidylinositol 5-phosphate 4-kinase (PI5P4K); Phosphatidylinositol 5-phosphate 4-kinase type-2 alpha (Homo sapiens), P48426; PI5P4Kalpha enzyme, ADP-Glo luminescence, 60 min; stronger effect = lower value; max response, %; hit rate 1.2% among 330,000; AID 652105, 2013; active = max response of -50% or lower; inconclusive = between -30% and -50%; inactive = -30% or higher; note: value at the top dose of about 77 µM
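ADP-Glo luminescence end-point read after a 60 min room-temperature kinase reaction of PI5P4Kalpha plus substrate, initiated with ATP at 5 microM final. Buffer: 0.038 M HEPES pH 7.4, EGTA, 0.1% CHAPS, 5% DMSO.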
pAkt inh: HTS Assay for Inhibitors of Akt Phophorylation: Primary Screen; Neuro2A IGF-stimulated pAkt S473 HTRF, 20 min; stronger effect = lower value; activity change, % for hits at 50 µM; hit rate 0.32% among 360,000; AID 651550, 2012; in the data active = activity change below about -80%; inconclusive = mostly about -51% to -80%
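Neuro2A cells in DMEM with 0.5% FBS, overnight at 37 deg C, given compound at single 50 µM final, then IGF (6 nM final) for 20 min at 37 deg C. Lysed; phospho-Akt Ser473 by HTRF after 24 h, 665/615 ratio.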
Six1-Eya2 blk: qHTS Assay for Inhibitors of the Six1/Eya2 Interaction | Homeobox protein SIX1 (Homo sapiens) + Protein phosphatase EYA2 (Homo sapiens), … | AlphaScreen GST-Six1/His-Eya2 binding, biochemical; stronger effect = lower value | activity change, % (test concentration not listed) | hit rate 0.56% among 360,000
Target sequence (O00167 whole entry, looked up): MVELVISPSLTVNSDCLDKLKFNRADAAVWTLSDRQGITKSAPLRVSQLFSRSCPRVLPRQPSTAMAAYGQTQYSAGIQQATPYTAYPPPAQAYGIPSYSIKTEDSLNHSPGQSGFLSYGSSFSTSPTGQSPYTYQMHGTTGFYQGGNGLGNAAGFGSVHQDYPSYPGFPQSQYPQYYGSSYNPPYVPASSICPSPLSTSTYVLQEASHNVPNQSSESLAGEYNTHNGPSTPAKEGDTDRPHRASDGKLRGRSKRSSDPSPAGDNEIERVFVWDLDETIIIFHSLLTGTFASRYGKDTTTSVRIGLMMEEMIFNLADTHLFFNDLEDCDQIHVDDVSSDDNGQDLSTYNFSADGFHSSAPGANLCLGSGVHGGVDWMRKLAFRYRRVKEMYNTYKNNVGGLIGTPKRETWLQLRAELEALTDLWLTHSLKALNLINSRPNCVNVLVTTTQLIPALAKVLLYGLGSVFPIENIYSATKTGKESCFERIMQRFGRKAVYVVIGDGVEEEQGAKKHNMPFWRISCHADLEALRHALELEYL
Target sequence (Q15475 whole entry, looked up): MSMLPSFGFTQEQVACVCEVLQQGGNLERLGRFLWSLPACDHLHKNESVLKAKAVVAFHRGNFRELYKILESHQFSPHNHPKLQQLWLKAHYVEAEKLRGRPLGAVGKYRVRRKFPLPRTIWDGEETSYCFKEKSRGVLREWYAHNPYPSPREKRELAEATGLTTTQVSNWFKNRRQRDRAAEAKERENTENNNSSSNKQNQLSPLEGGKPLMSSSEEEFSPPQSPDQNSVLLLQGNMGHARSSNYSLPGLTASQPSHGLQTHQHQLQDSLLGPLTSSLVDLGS
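AlphaScreen with GST-Six1 and His-Eya2 (5X mix: 250 nM and 500 nM), glutathione donor and nickel acceptor beads; buffer 50 mM Tris pH 8.0, 300 mM NaCl, 1 mM TCEP; 1 h at 37 C in the dark.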
Large screens that a line does not name were inactive. Only some compounds are listed: those with a hit (about 1.8% of all), similar ones and a draw of the others. Cut-off read from the data, not from the text of the source, unless noted: active = activity change below about -65%; inconclusive = mostly about -30% to -63%; inactive = weaker than that.

Oc1ccc(CN2CCN(c3ccccc3)CC2)c2cccnc12	CtBP-E1A blk -75.4, Six1-Eya2 blk -74.0 (no result: PI5P4K alpha inh, pAkt inh)
CC1(C)[C@@H](O)CC[C@]2(C)C3C(O)C=C4[C@H]5C[C@@](C)(CO)CC[C@]5(C)CC[C@]4(C)[C@]3(C)CC[C@@H]12 (stereo partly specified)	PI5P4K alpha inh -62
CCNC(=O)C1CCCN(C(=O)c2cccc3ccccc23)CC1 (stereo unspecified)	none
COc1ccc(NCC(=O)N/N=C2\CCc3ccccc32)cc1	none
CN(C)c1ccc(N=Nc2ccc(S(N)(=O)=O)cc2)cc1	none
Cc1cc(C(=O)COC(=O)c2ccc(NC(=O)CC#N)cc2)c(C)n1CCc1ccc(F)cc1	PI5P4K alpha inh inconclusive
O=C(O)c1ccc2c(c1)C(=O)N(Cc1ccc3c(c1)OCO3)C2=O	none (no result: pAkt inh)
COc1ccc(CNC(=O)CCCn2c(SCC(N)=O)nc3cc4c(cc3c2=O)OCO4)cc1	none (no result: CtBP-E1A blk, PI5P4K alpha inh, pAkt inh, Six1-Eya2 blk)
O=C(CSc1ccc(-c2ccccn2)nn1)c1ccccc1	CtBP-E1A blk -88, Six1-Eya2 blk -86
Oc1c(Br)cc(Br)cc1/C=N/c1nc2c(s1)CCCC2	PI5P4K alpha inh -54
COc1cc(/C=C2\SC(=S)N(NS(=O)(=O)c3ccc(C)cc3)C2=O)ccc1O	PI5P4K alpha inh -68.5
O=C(/C=C/c1ccc([N+](=O)[O-])cc1)Nc1cccc(C(=O)Nc2ccccc2C(=O)O)c1	PI5P4K alpha inh -66 (no result: CtBP-E1A blk)
Oc1ccc(CN2CCCCC2)c2cccnc12	CtBP-E1A blk -90.4, Six1-Eya2 blk -91.2 (no result: PI5P4K alpha inh)
CCCCn1c(O)c2n(c1=O)Cc1ccccc1N=C2c1ccc(OC)cc1	none
O=C1c2ccccc2-c2nc3ccccc3n21	none
Fc1ccccc1CN1CCCCCCC1	pAkt inh -103.6% (no result: PI5P4K alpha inh)
O=C(Nc1ccc(Br)cc1C(=O)O)c1ccc2c(c1)C(=O)N(Cc1ccccc1)C2=O	PI5P4K alpha inh -73.7
O=C(c1ccc2nc(Cc3ccccc3F)oc2c1)N1CCCC1	none
N#Cc1nc(COc2ccccc2F)oc1NCCCn1ccnc1	CtBP-E1A blk -75, Six1-Eya2 blk inconclusive
O=C(Nc1cc(Br)ccc1O)c1cc(-c2ccc3c(c2)OCO3)on1	none
CC(C)OC(=O)CSc1nc2cc3c(cc2cc1C#N)OCO3	pAkt inh -97.1%
O=C(/C=C/c1ccccc1)Nc1cc(NC(=O)/C=C/c2ccccc2)cc(C(=O)O)c1	CtBP-E1A blk inconclusive, PI5P4K alpha inh -56
CCOC(=O)N/N=C/c1ccc(N(CC)CC)cc1O	none
Cc1cc(C(=O)N/N=C/c2ccc(O)c([N+](=O)[O-])c2)n[nH]1	none
COc1ccc(/C=C2\CCc3ccccc3C2=O)cc1OC	none
CSc1ccc(CCNC(=O)CN2C(=O)c3cccnc3Oc3ccc(Cl)cc32)cc1	none (no result: CtBP-E1A blk, PI5P4K alpha inh, pAkt inh, Six1-Eya2 blk)
CCOc1ccc(N(CC(=O)Nc2ccc(OC)cc2OC)S(=O)(=O)c2c(C)[nH]c(=O)[nH]c2=O)cc1	CtBP-E1A blk -92, Six1-Eya2 blk -85
CCN1/C(=C2\C(=O)N(C)C(=S)N2C)C=Cc2ccccc21	Six1-Eya2 blk inconclusive
CCOC(=O)c1cc2c(=Cc3ccc(N(C)C)cc3)c3ccccc3n2[n+]1C	PI4K2A block -51.0, Six1-Eya2 blk -69.2
O=C(O)CCSCC(=O)Nc1c(C(=O)C2CC2)oc2ccccc12	pAkt inh -99.6%
CCc1nc(SCC(=O)O)c2c3c(sc2n1)COC(C)(C)C3	none
O=S(=O)(Cc1ccccc1Cl)N1CCCC1	CtBP-E1A blk -78.7
CCc1nnc(NS(=O)(=O)c2ccc(N)cc2)s1	none
CN(C)S(=O)(=O)c1cccc(COC(=O)c2ccc(Cl)cc2O)c1	none
Cn1cnnc1SCC(=O)Nc1ncc([N+](=O)[O-])s1	PI5P4K alpha inh -50
CC(=O)c1ccc(NC(=O)CSc2nnc(-c3ccco3)c(-c3ccco3)n2)cc1	PI4K2A block inconclusive, CtBP-E1A blk inconclusive, PI5P4K alpha inh -64, Six1-Eya2 blk inconclusive
COc1ccc(C)cc1NC(=O)c1c(C)oc2ncn(CC(C)C)c(=O)c12	none (no result: CtBP-E1A blk, PI5P4K alpha inh, pAkt inh, Six1-Eya2 blk)
C/C(=N\NC(=O)c1cc(O)cc(O)c1)c1ccc(NC(=O)Cc2ccccc2)cc1	CtBP-E1A blk -89.0, PI5P4K alpha inh -89.9, Six1-Eya2 blk -88.9
N#C/C(=C\c1ccc(C(=O)O)cc1)c1nc2sc3c(c2c(=O)[nH]1)CCCC3	PI5P4K alpha inh -50.3
COc1cc(/C=C(\C#N)C(=O)c2ccc(O)c(O)c2)cc(I)c1O	PI5P4K alpha inh -84.9, Six1-Eya2 blk inconclusive
Cc1csc(NC(=O)c2cn3ccccc3n2)n1	PI4K2A block -55.5, CtBP-E1A blk inconclusive, Six1-Eya2 blk inconclusive
CC1=NN(c2nc(-c3ccc(C)cc3)cs2)C(=O)C1N=Nc1ccccc1O (stereo unspecified)	none
COc1ccc(OCC(=O)N/N=C2\CCCCc3ccccc32)cc1	PI5P4K alpha inh -63
COc1ccccc1C=NN1C(=O)CSC1=S	CtBP-E1A blk inconclusive
Cc1cc(N2CCOCC2)nc(NCc2ccccc2)n1	none (no result: PI5P4K alpha inh)
OC(CN1C2=NCCN2c2ccccc21)c1ccc2c(c1)OCO2 (stereo unspecified)	pAkt inh -118%
CC(C)C(=O)N1CCN(c2ccccc2NC(=O)c2ccc([N+](=O)[O-])o2)CC1	none
Cc1cccc(NC(=O)CCC(=O)N/N=C/c2ccc(O)cc2O)c1	CtBP-E1A blk -84, Six1-Eya2 blk inconclusive
O=C(N/N=C/C(Cl)=C/c1ccc([N+](=O)[O-])cc1)C(=O)Nc1ccc(C(=O)O)cc1	CtBP-E1A blk -98
O=C(N/N=C/c1ccccn1)c1cccc(S(=O)(=O)Nc2ccccc2Cl)c1	Six1-Eya2 blk -85.5
CC1(c2nnc(Cc3ccccc3)o2)CC(c2cccc([N+](=O)[O-])c2)=NO1 (stereo unspecified)	none
Cc1cc2c(=Cc3ccc(N(C)C)cc3)c3ccccc3n2[n+]1C	CtBP-E1A blk -66.2
COc1ccc(N2CCN(C3CCCN(S(=O)(=O)c4ccc(C)cc4C)C3)CC2)cc1 (stereo unspecified)	CtBP-E1A blk -66, Six1-Eya2 blk inconclusive
COc1ccc(NC(=O)c2ccccn2)cc1OC	none (no result: CtBP-E1A blk)
Oc1ccc(CN2CCc3ccccc3C2)c2cccnc12	CtBP-E1A blk -95.0, Six1-Eya2 blk -94.0 (no result: PI5P4K alpha inh)
CSc1nsc2nc(=O)c(/C=C3\C(C)=Nc4ccc(C)cc43)c(N)n12	PI5P4K alpha inh -68
O=C(COc1ccccc1)N1CCN(S(=O)(=O)c2cccs2)CC1	none (no result: PI5P4K alpha inh)
CCOC(=O)N1CCN(C(=O)c2oc3ccc(S(=O)(=O)N4CC(C)CC(C)C4)cc3c2C)CC1 (stereo unspecified)	none
Cc1n[nH]c(C)c1S(=O)(=O)N1CCCC(C(=O)N2CCN(c3ccc(Cl)cc3)CC2)C1 (stereo unspecified)	none
Cn1cccc1C(=O)Nc1nc(-c2ccccn2)cs1	CtBP-E1A blk -89, Six1-Eya2 blk -86
CCOc1ccccc1NC(=O)CN(c1ccc(OC)cc1)S(=O)(=O)c1c(C)[nH]c(=O)[nH]c1=O	CtBP-E1A blk -84, Six1-Eya2 blk -84
